Measured values published in paper PMC8384837, “Expanding the binding specificity for RNA recognition by a PUF domain”.

Experiments:
Experiment in all cases: yeast three-hybrid, YBZ-1, SC-Leu-His + 0.5 mM 3-AT, 4 days
Settings in all cases: tags: N-Gal4 AD-HA kept; label: inside an RPR1-promoter hybrid RNA with tandem MS2 sites; ssRNA
[1] = molecular target: PUM1 PUF domain R4-PFK (Homo sapiens, UniProt Q14671 828-1176, N971P;H972F;Q975K)
How it was run: (§1)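 A centromeric plasmid in strain YBZ-1 co-expressed Pumilio-1 PUF domain libraries, randomized at the three base-contacting residues of each repeat, with matching RNA elements; the strain carries a LexA–MS2 coat fusion and a HIS3 reporter. After four days on SC-Leu (input) or SC-Leu-His + 0.5 mM 3-AT (selection), the repeat regions were PCR-amplified and Illumina-sequenced. The interaction score is the log change in variant frequency from input to selection, using log2 and a pseudocount of 1 where absent.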

[2] = molecular target: PUM1 PUF domain R4-APR (Homo sapiens, UniProt Q14671 828-1176, N971A;H972P;Q975R)
PUM1 PUF domain R4-APR, sequence (Q14671 828-1176 N971A/H972P/Q975R): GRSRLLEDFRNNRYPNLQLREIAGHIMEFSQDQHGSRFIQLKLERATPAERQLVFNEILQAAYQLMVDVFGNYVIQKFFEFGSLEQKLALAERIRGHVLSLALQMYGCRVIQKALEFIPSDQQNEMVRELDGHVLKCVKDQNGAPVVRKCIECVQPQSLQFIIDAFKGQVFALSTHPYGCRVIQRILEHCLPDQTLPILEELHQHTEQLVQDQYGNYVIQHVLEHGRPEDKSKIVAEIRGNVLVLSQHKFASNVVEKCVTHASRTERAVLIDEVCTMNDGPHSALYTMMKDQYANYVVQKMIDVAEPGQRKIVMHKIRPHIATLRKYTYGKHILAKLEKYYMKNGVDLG
How it was run: as §1

[3] = molecular target: PUM1 PUF domain R4-GNC (Homo sapiens, UniProt Q14671 828-1176, N971G;H972N;Q975C)
How it was run: as §1

[4] = molecular target: PUM1 PUF domain R3-LWE (Homo sapiens, UniProt Q14671 828-1176, C935L;R936W;Q939E)
PUM1 PUF domain R3-LWE, sequence (Q14671 828-1176 C935L/R936W/Q939E): as the sequence (Q14671 828-1176 N971A/H972P/Q975R) above, with C108L, R109W, Q112E, A144N, P145H, R148Q counted along it
How it was run: as §1

[5] = molecular target: PUM1 PUF domain R3-LFG (Homo sapiens, UniProt Q14671 828-1176, C935L;R936F;Q939G)
How it was run: as §1

[6] = molecular target: PUM1 PUF domain R1-SPR (Homo sapiens, UniProt Q14671 828-1176, R864P;Q867R)
How it was run: as §1

[7] = molecular target: PUM1 PUF domain R1-RVT (Homo sapiens, UniProt Q14671 828-1176, S863R;R864V;Q867T)
How it was run: as §1

[8] = molecular target: PUM1 PUF domain R1-KNS (Homo sapiens, UniProt Q14671 828-1176, S863K;R864N;Q867S)
How it was run: as §1

[9] = molecular target: PUM1 PUF domain R3-RER (Homo sapiens, UniProt Q14671 828-1176, C935R;R936E;Q939R)
PUM1 PUF domain R3-RER, sequence (Q14671 828-1176 C935R/R936E/Q939R): as the sequence (Q14671 828-1176 N971A/H972P/Q975R) above, with C108R, R109E, Q112R, A144N, P145H, R148Q counted along it
How it was run: as §1

[10] = molecular target: PUM1 PUF domain R5-MPR (Homo sapiens, UniProt Q14671 828-1176, C1007M;R1008P;Q1011R)
PUM1 PUF domain R5-MPR, sequence (Q14671 828-1176 C1007M/R1008P/Q1011R): as the sequence (Q14671 828-1176 N971A/H972P/Q975R) above, with A144N, P145H, R148Q, C180M, R181P, Q184R counted along it
How it was run: as §1

[11] = molecular target: PUM1 PUF domain R8-RWD (Homo sapiens, UniProt Q14671 828-1176, N1122R;Y1123W;Q1126D)
PUM1 PUF domain R8-RWD, sequence (Q14671 828-1176 N1122R/Y1123W/Q1126D): as the sequence (Q14671 828-1176 N971A/H972P/Q975R) above, with A144N, P145H, R148Q, N295R, Y296W, Q299D counted along it
How it was run: as §1

[12] = molecular target: PUM1 PUF domain R8-PWH (Homo sapiens, UniProt Q14671 828-1176, N1122P;Y1123W;Q1126H)
How it was run: as §1

[13] = molecular target: PUM1 PUF domain R4-PHK (Homo sapiens, UniProt Q14671 828-1176, N971P;Q975K)
PUM1 PUF domain R4-PHK, sequence (Q14671 828-1176 N971P/Q975K): as the sequence (Q14671 828-1176 N971A/H972P/Q975R) above, with A144P, P145H, R148K counted along it
How it was run: as §1

[14] = molecular target: PUM1 PUF domain R5-RQI (Homo sapiens, UniProt Q14671 828-1176, C1007R;R1008Q;Q1011I)
PUM1 PUF domain R5-RQI, sequence (Q14671 828-1176 C1007R/R1008Q/Q1011I): as the sequence (Q14671 828-1176 N971A/H972P/Q975R) above, with A144N, P145H, R148Q, C180R, R181Q, Q184I counted along it
How it was run: as §1

[15] = molecular target: PUM1 PUF domain R5-KAE (Homo sapiens, UniProt Q14671 828-1176, C1007K;R1008A;Q1011E)
PUM1 PUF domain R5-KAE, sequence (Q14671 828-1176 C1007K/R1008A/Q1011E): as the sequence (Q14671 828-1176 N971A/H972P/Q975R) above, with A144N, P145H, R148Q, C180K, R181A, Q184E counted along it
How it was run: as §1

[16] = molecular target: PUM1 PUF domain R1-KDS (Homo sapiens, UniProt Q14671 828-1176, S863K;R864D;Q867S)
PUM1 PUF domain R1-KDS, sequence (Q14671 828-1176 S863K/R864D/Q867S): as the sequence (Q14671 828-1176 N971A/H972P/Q975R) above, with S36K, R37D, Q40S, A144N, P145H, R148Q counted along it
How it was run: as §1

[17] = molecular target: PUM1 PUF domain R5-DKQ (Homo sapiens, UniProt Q14671 828-1176, C1007D;R1008K)
How it was run: as §1

[18] = molecular target: PUM1 PUF domain R5-FRC (Homo sapiens, UniProt Q14671 828-1176, C1007F;Q1011C)
How it was run: as §1

[19] = molecular target: PUM1 PUF domain R5-KQD (Homo sapiens, UniProt Q14671 828-1176, C1007K;R1008Q;Q1011D)
How it was run: as §1

[20] = molecular target: PUM1 PUF domain R7-EHG (Homo sapiens, UniProt Q14671 828-1176, S1079E;N1080H;E1083G)
How it was run: as §1

PUM1 PUF domain R4-PFK, sequence (Q14671 828-1176 N971P/H972F/Q975K): as the sequence (Q14671 828-1176 N971A/H972P/Q975R) above, with A144P, P145F, R148K counted along it

Sequence: GGCUAGAACUAGUGGAUCCCCCGGCGCCCGGCGGCUCGAGCCCGGGUAAGUGUAUAUAGUCUGCAUGCCGCCGGGCGCCAUGCCUGCAGGUCGACUCUAGAAAACAUG
- binding signal [1]: 6.46 log2 enrichment (interaction score)
- binding signal [2]: 2.82 log2 enrichment (interaction score)
- binding signal [3]: 3.99 log2 enrichment (interaction score)

Sequence: GGCUAGAACUAGUGGAUCCCCCGGCGCCCGGCGGCUCGAGCCCGGGUAAGUGUAAGUAGUCUGCAUGCCGCCGGGCGCCAUGCCUGCAGGUCGACUCUAGAAAACAUG
- binding signal [4]: 5.48 log2 enrichment (interaction score)
- binding signal [5]: 4.75 log2 enrichment (interaction score)

Sequence: GGCUAGAACUAGUGGAUCCCCCGGCGCCCGGCGGCUCGAGCCCGGGUAAGUGUAAAUUGUCUGCAUGCCGCCGGGCGCCAUGCCUGCAGGUCGACUCUAGAAAACAUG
- binding signal [6]: 1.48 log2 enrichment (interaction score)
- binding signal [7]: 4.35 log2 enrichment (interaction score)
- binding signal [8]: 3.86 log2 enrichment (interaction score)

Sequence: GGCUAGAACUAGUGGAUCCCCCGGCGCCCGGCGGCUCGAGCCCGGGUAAGUGUAAUUAGUCUGCAUGCCGCCGGGCGCCAUGCCUGCAGGUCGACUCUAGAAAACAUG
- binding signal [4]: 1.78 log2 enrichment (interaction score)
- binding signal [9]: 4.06 log2 enrichment (interaction score)
- binding signal [5]: 1.87 log2 enrichment (interaction score)

Sequence: GGCUAGAACUAGUGGAUCCCCCGGCGCCCGGCGGCUCGAGCCCGGGUAAGUGUAAAUAGUCUGCAUGCCGCCGGGCGCCAUGCCUGCAGGUCGACUCUAGAAAACAUG
- binding signal [1]: 4.17 log2 enrichment (interaction score)
- binding signal [4]: 3.37 log2 enrichment (interaction score)
- binding signal [10]: 1.45 log2 enrichment (interaction score)
- binding signal [11]: 2.26 log2 enrichment (interaction score)
- binding signal [12]: 2.69 log2 enrichment (interaction score)
- binding signal [3]: 1.09 log2 enrichment (interaction score)
- binding signal [5]: 1.41 log2 enrichment (interaction score)

Sequence: GGCUAGAACUAGUGGAUCCCCCGGCGCCCGGCGGCUCGAGCCCGGGUAAGUGUACAUAGUCUGCAUGCCGCCGGGCGCCAUGCCUGCAGGUCGACUCUAGAAAACAUG
- binding signal [1]: 4.33 log2 enrichment (interaction score)
- binding signal [13]: 3.9 log2 enrichment (interaction score)
- binding signal [2]: 2.91 log2 enrichment (interaction score)
- binding signal [3]: 3.28 log2 enrichment (interaction score)

Sequence: GGCUAGAACUAGUGGAUCCCCCGGCGCCCGGCGGCUCGAGCCCGGGUAAGUGUUAAUAGUCUGCAUGCCGCCGGGCGCCAUGCCUGCAGGUCGACUCUAGAAAACAUG
- binding signal [14]: 4.62 log2 enrichment (interaction score)
- binding signal [15]: 2.99 log2 enrichment (interaction score)

Sequence: GGCUAGAACUAGUGGAUCCCCCGGCGCCCGGCGGCUCGAGCCCGGGUAAGUGUAAAUCGUCUGCAUGCCGCCGGGCGCCAUGCCUGCAGGUCGACUCUAGAAAACAUG
- binding signal [16]: 2.96 log2 enrichment (interaction score)
- binding signal [6]: 2.62 log2 enrichment (interaction score)
- binding signal [7]: 5.15 log2 enrichment (interaction score)

Sequence: GGCUAGAACUAGUGGAUCCCCCGGCGCCCGGCGGCUCGAGCCCGGGUAAGCGUAAAUAGUCUGCAUGCCGCCGGGCGCCAUGCCUGCAGGUCGACUCUAGAAAACAUG
- binding signal [11]: 2.45 log2 enrichment (interaction score)

Sequence: GGCUAGAACUAGUGGAUCCCCCGGCGCCCGGCGGCUCGAGCCCGGGUAAGUGUCAAUAGUCUGCAUGCCGCCGGGCGCCAUGCCUGCAGGUCGACUCUAGAAAACAUG
- binding signal [14]: 2.06 log2 enrichment (interaction score)
- binding signal [15]: 3.8 log2 enrichment (interaction score)
- binding signal [10]: 2.13 log2 enrichment (interaction score)
- binding signal [17]: 5.31 log2 enrichment (interaction score)
- binding signal [18]: 3.83 log2 enrichment (interaction score)
- binding signal [19]: 2.75 log2 enrichment (interaction score)

Sequence: GGCUAGAACUAGUGGAUCCCCCGGCGCCCGGCGGCUCGAGCCCGGGUAAGUGUAAAUGGUCUGCAUGCCGCCGGGCGCCAUGCCUGCAGGUCGACUCUAGAAAACAUG
- binding signal [16]: 2.77 log2 enrichment (interaction score)
- binding signal [7]: 3.15 log2 enrichment (interaction score)

Sequence: GGCUAGAACUAGUGGAUCCCCCGGCGCCCGGCGGCUCGAGCCCGGGUAAGUCUAAAUAGUCUGCAUGCCGCCGGGCGCCAUGCCUGCAGGUCGACUCUAGAAAACAUG
- binding signal [20]: 5.15 log2 enrichment (interaction score)
